In PubChem BioAssay AID1159580 (chemical genetic matrix, 2015):
Among all 5,500 compounds or so, about 2,000 (36%) were called active. Another 18% or so got no clear call; they are omitted. Rule as the data show it: active = normalized growth mostly below about 0.91 (no sharp cut-off); inconclusive = no clear call, values can overlap the other calls; inactive = mostly above about 0.92. Some of the results follow.

Experiment: chemical genetic growth profiling, strain panel (AID 1159580);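 also: tested at 20 µM; growth read once vehicle control cultures reached saturation at 30 °C; 1 = growth at the plate median or of vehicle wells; lower values mean less growth of the strain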
Conditions: S. cerevisiae deletion strains, growth OD
[1] = locus YDR150W, strain NUM1, active compounds read low
[2] = locus YMR307W, strain GAS1, active compounds read low
[3] = locus YPL055C, strain LGE1, active compounds read low

Measured: normalized growth

C[C@]12C=CC(=O)C=C1CC[C@H]1[C@@H]3C[C@@H](O)[C@](O)(C(=O)CO)[C@@]3(C)C[C@H](O)[C@@]12F
inactive: locus YAL040C, strain CLN3, active compounds read low 1.02 | locus YCL061C, strain MRC1 (second series), active compounds read low 1.01 | [1] 1 | locus YDR363W, strain ESC2, active compounds read low 1.05 | locus YER002W, strain NOP16, active compounds read low 1.01 | locus YGR078C, strain PAC10, active compounds read low 1 | [2] 1.02 | locus YNL128W, strain TEP1, active compounds read low 1.01 | locus YNL153C, strain GIM3, active compounds read low 1 | locus YNL175C, strain NOP13, active compounds read low 1 | locus YNL197C, strain WHI3, active compounds read low 0.987 | locus YNL224C, strain SQS1, active compounds read low 1.01 | locus YOR083W, strain WHI5 (second series), active compounds read low 1.01 | [3] 1.03

CSCCC(NC=O)C(=O)NC(CC(C)C)C(=O)NC(Cc1ccccc1)C(=O)O (centres undefined)
inactive: locus YAL013W, strain DEP1, active compounds read low 1.01 | locus YAL021C, strain ccr4, active compounds read low 1.01 | locus YAL026C, strain drs2, active compounds read low 1 | locus YAL030W, strain snc1, active compounds read low 1 | locus YBL061C, strain skt5, active compounds read low 1 | locus YBR009C, strain hhf1, active compounds read low 1 | locus YBR021W, strain FUR4, active compounds read low 0.998 | locus YBR023C, strain chs3, active compounds read low 1 | locus YBR171W, strain sec66, active compounds read low 0.998 | locus YBR229C, strain ROT2, active compounds read low 1 | locus YBR231C, strain swc5, active compounds read low 0.997 | locus YBR279W, strain paf1, active compounds read low 1.01 | locus YCL011C, strain gbp2, active compounds read low 1 | locus YCL016C, strain dcc1, active compounds read low 1 | locus YCL029C, strain bik1, active compounds read low 0.983 | locus YCL061C, strain MRC1, active compounds read low 1.01 | locus YCL069W, strain vba3, active compounds read low 1.01 | locus YCR088W, strain abp1, active compounds read low 0.999 | locus YDL005C, strain med2, active compounds read low 0.988 | locus YDL035C, strain GPR1, active compounds read low 0.999 | locus YDL040C, strain nat1, active compounds read low 1 | locus YDL074C, strain BRE1, active compounds read low 1.03 | locus YDL101C, strain DUN1, active compounds read low 1.02 | locus YDL134C, strain PPH21, active compounds read low 0.996 | locus YDL185W, strain tfp1, active compounds read low 0.994 | locus YDL192W, strain arf1, active compounds read low 0.994 | locus YDR001C, strain nth1, active compounds read low 1 | locus YDR069C, strain doa4, active compounds read low 1 | locus YDR101C, strain arx1, active compounds read low 1 | locus YDR137W, strain rgp1, active compounds read low 1.01 | [1] 1.01 | locus YDR159W, strain sac3, active compounds read low 1 | locus YDR162C, strain NBP2, active compounds read low 1 | locus YDR195W, strain ref2 0.97 | locus YDR297W, strain sur2, active compounds read low 0.99 | locus YDR318W, strain mcm21, active compounds read low 1.01 | locus YDR334W, strain swr1, active compounds read low 1.01 | locus YDR335W, strain msn5, active compounds read low 1 | locus YDR388W, active compounds read low 1 | locus YDR392W, strain spt3, active compounds read low 1.01 | locus YDR502C, strain sam2, active compounds read low 1 | locus YEL003W, strain gim4, active compounds read low 1 | locus YEL037C, strain rad23, active compounds read low 1.01 | locus YEL061C, strain CIN8 (second series), active compounds read low 1.02 | locus YEL061C, strain CIN8, active compounds read low 1.01 | locus YER015W, strain faa2, active compounds read low 1 | locus YER016W, strain bim1, active compounds read low 1 | locus YER110C, active compounds read low 1.01 | locus YER111C, strain swi4, active compounds read low 1 | locus YER155C, strain BEM2 (second series), active compounds read low 0.995 | locus YER155C, strain BEM2, active compounds read low 1.01 | locus YER167W, strain BCK2, active compounds read low 0.995 | locus YFR010W, strain ubp6, active compounds read low 1 | locus YGL078C, strain dbp3, active compounds read low 0.99 | locus YGL086W, strain mad1, active compounds read low 1 | locus YGL167C, strain pmr1, active compounds read low 1 | locus YGL173C, strain kem1, active compounds read low 1.01 | locus YGL227W, strain vid30, active compounds read low 0.992 | locus YGL240W, strain doc1, active compounds read low 1 | locus YGL248W, strain PDE1, active compounds read low 1.01 | locus YGL253W, strain hxk2, active compounds read low 0.995 | locus YGR135W, strain pre9, active compounds read low 1 | locus YGR252W, strain gcn5, active compounds read low 1.01 | locus YHR013C, strain ard1, active compounds read low 1 | locus YHR027C, strain rpn1, active compounds read low 0.986 | locus YHR030C, strain SLT2, active compounds read low 0.998 | locus YHR079C, strain IRE1 (second series), active compounds read low 1 | locus YHR094C, strain hxt1, active compounds read low 1 | locus YHR129C, strain ARP1, active compounds read low 1.01 | locus YHR142W, strain chs7, active compounds read low 1.01 | locus YHR200W, strain rpn10, active compounds read low 0.98 | locus YIL066C, strain RNR3, active compounds read low 0.996 | locus YIL073C, strain SPO22, active compounds read low 1.01 | locus YIL125W, strain kgd1, active compounds read low 0.998 | locus YIR030C, strain dcg1, active compounds read low 0.99 | locus YJL092W, strain hpr5, active compounds read low 0.993 | locus YJL095W, strain BCK1 (second series), active compounds read low 1 | locus YJL095W, strain BCK1, active compounds read low 1.03 | locus YJL115W, strain asf1, active compounds read low 1.01 | locus YJL129C, strain trk1, active compounds read low 1 | locus YJL134W, strain LCB3, active compounds read low 1 | locus YJL154C, strain vps35, active compounds read low 1 | locus YJL164C, strain tpk1, active compounds read low 1.01 | locus YJL166W, strain qcr8, active compounds read low 1.03 | locus YJL168C, strain set2, active compounds read low 1.01 | locus YJL187C, strain SWE1 (second series), active compounds read low 1.04 | locus YJL187C, strain SWE1, active compounds read low 0.999 | locus YJR043C, strain POL32, active compounds read low 0.992 | locus YJR075W, strain HOC1, active compounds read low 1.02 | locus YKL009W, strain mrt4, active compounds read low 1.01 | locus YKL068W, active compounds read low 0.996 | locus YKL085W, strain MDH1 (second series), active compounds read low 0.995 | locus YKL085W, strain MDH1, active compounds read low 0.995 | locus YKL160W, strain elf1, active compounds read low 1.01 | locus YKL190W, strain CNB1, active compounds read low 1.01 | locus YKR001C, strain vps1, active compounds read low 0.992 | locus YKR026C, strain gcn3, active compounds read low 0.994 | locus YKR091W, strain srl3, active compounds read low 1.01 | locus YLL001W, strain dnm1, active compounds read low 1 | locus YLL026W, active compounds read low 0.996 | locus YLL041C, strain sdh2, active compounds read low 1.01 | locus YLR027C, strain aat2, active compounds read low 0.988 | locus YLR039C, strain RIC1, active compounds read low 1 | locus YLR058C, strain SHM2, active compounds read low 1.02 | locus YLR102C, strain apc9, active compounds read low 1 | locus YLR221C, strain rsa3, active compounds read low 0.998 | locus YLR258W, strain gsy2, active compounds read low 1.02 | locus YLR262C, strain YPT6 (second series), active compounds read low 1.02 | locus YLR262C, strain YPT6, active compounds read low 1.05 | locus YLR268W, strain sec22, active compounds read low 1 | locus YLR320W, strain mms22, active compounds read low 0.998 | locus YLR330W, strain CHS5, active compounds read low 1.01 | locus YLR342W, strain FKS1 (second series), active compounds read low 1.01 | locus YLR342W, strain FKS1, active compounds read low 1 | locus YLR357W, strain rsc2, active compounds read low 0.971 | locus YLR370C, strain arc18, active compounds read low 1 | locus YLR371W, strain rom2, active compounds read low 1.01 | locus YLR384C, strain iki3, active compounds read low 1 | locus YLR418C, strain cdc73, active compounds read low 0.998 | locus YML016C, strain PPZ1, active compounds read low 1 | locus YML032C, strain rad52, active compounds read low 0.998 | locus YML120C, strain ndi1, active compounds read low 1.01 | locus YML124C, strain tub3, active compounds read low 1 | locus YMR058W, strain fet3, active compounds read low 1 | locus YMR078C, strain ctf18, active compounds read low 1 | locus YMR125W, strain sto1, active compounds read low 0.993 | locus YMR129W, active compounds read low 1 | locus YMR205C, strain PFK2, active compounds read low 1 | locus YMR223W, strain ubp8, active compounds read low 1 | locus YMR231W, strain pep5, active compounds read low 0.977 | [2] 1.05 | locus YNL067W, strain RPL9B, active compounds read low 1.03 | locus YNL071W, strain lat1, active compounds read low 1 | locus YNL209W, strain ssb2, active compounds read low 1.01 | locus YNL233W, strain BNI4, active compounds read low 1.02 | locus YNL248C, strain rpa49, active compounds read low 1 | locus YNL250W, strain rad50, active compounds read low 1.01 | locus YNL271C, strain bni1, active compounds read low 0.996 | locus YNL298W, strain CLA4, active compounds read low 1 | locus YNL307C, strain MCK1, active compounds read low 1 | locus YNL322C, strain KRE1 (second series), active compounds read low 0.996 | locus YNR049C, strain mso1, active compounds read low 0.998 | locus YNR052C, strain pop2, active compounds read low 1 | locus YOL006C, strain TOP1, active compounds read low 1.06 | locus YOL012C, strain htz1 0.872 | locus YOL147C, strain pex11, active compounds read low 1 | locus YOR001W, strain rrp6, active compounds read low 1.01 | locus YOR061W, strain CKA2, active compounds read low 0.997 | locus YOR069W, strain VPS5, active compounds read low 1 | locus YOR070C, strain gyp1, active compounds read low 1.02 | locus YOR080W, strain dia2, active compounds read low 0.99 | locus YOR083W, strain WHI5, active compounds read low 1 | locus YOR106W, strain vam3, active compounds read low 1.01 | locus YOR136W, strain idh2, active compounds read low 1.01 | locus YOR144C, strain elg1, active compounds read low 0.987 | locus YOR184W, strain ser1, active compounds read low 0.986 | locus YOR265W, strain rbl2, active compounds read low 1.01 | locus YOR270C, strain vph1, active compounds read low 1.03 | locus YOR290C, strain snf2, active compounds read low 1.01 | locus YOR316C, strain cot1, active compounds read low 1 | locus YPL051W, strain arl3, active compounds read low 0.996 | [3] 1.01 | locus YPL078C, strain atp4, active compounds read low 1 | locus YPL106C, strain sse1, active compounds read low 0.99 | locus YPL240C, strain hsp82, active compounds read low 0.999 | locus YPR119W, strain clb2, active compounds read low 1 | locus YPR141C, strain kar3, active compounds read low 0.985 | locus YPR163C, strain tif3, active compounds read low 1 | locus YPR167C, strain met16, active compounds read low 0.994 | strain wtn01, active compounds read low 0.986
